These results are taken from PubChem BioAssay (Tox21).

Records with an inconclusive call do not appear. Entries that show only a call come without a potency. Calls of active or inactive are those of the source. Calls follow the shape of the dose curve; as a rule, active = well fitted activation curve with a large enough effect in the repeat runs; inconclusive = weak or mixed curves; inactive = flat fitted curve, though single readings scatter.
Potency is read from the fitted curve at half-maximal effect.

The target in the assay is Nuclear receptor subfamily 1 group I member 2 (Homo sapiens) (UniProt O75469). Kind of assay: Human pregnane X receptor (PXR) activation by small molecules, qHTS assay (AID 1346985). Also: nearly all actives have a fitted effect of over 40% in size. Conditions: DPX-2 HepG2 CYP3A4-luciferase, 24 h; series mostly up to 38.3 µM. In short, it runs like this:
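DPX-2 cells (HepG2 co-transfected with a PXR response element and a CYP3A4-promoter luciferase construct) were seeded at 2,000 per well, rested 5 hr at 37C, then exposed to DMSO-dissolved compounds for 24 hr. Activation was read as luciferase luminescence.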
In general terms: Quantitative high-throughput screening tests each substance at several concentrations.
In the case of `CN1CCN(c2c(F)cc3c(=O)c(C(=O)O)cn4c3c2SCC4)CC1`, the Potency result is “inactive”. To `CCN[C@H]1CN(CCCOC)S(=O)(=O)c2sc(S(N)(=O)=O)cc21` belongs “inactive”.

Take `C[C@@H]1CN(c2c(F)c(N)c3c(=O)c(C(=O)O)cn(C4CC4)c3c2F)C[C@H](C)N1`: the Potency result was “inactive”. In the case of `CCc1cc(Cl)c(OC)c(C(=O)NC[C@@H]2CCCN2CC)c1O` it was 25.1 µM (active); in that of `CCCNC(C)C(=O)Nc1c(C)csc1C(=O)OC` (centres undefined), “inactive”.

`CO[C@@]1(NC(=O)CSCC#N)C(=O)N2C(C(=O)O)=C(CSc3nnnn3C)CS[C@@H]21`: the Potency entry was “inactive”. To `CCCCCCCCCCCCCCCCOP(=O)([O-])OCC[N+](C)(C)C` belongs “inactive”. To `NCCC(O)(P(=O)(O)O)P(=O)(O)O` belongs “inactive”. For `C[C@@H]1CN(c2c(F)c(F)c3c(=O)c(C(=O)O)cn(C4CC4)c3c2F)C[C@H](C)N1`, the Potency entry was “inactive”.

Regarding `C[C@@H](N)C(=O)O`, the Potency entry was “inactive”. To `CC1(C)O[C@@H]2C[C@H]3[C@@H]4CCC5=CC(=O)CC[C@]5(C)[C@@]4(F)[C@@H](O)C[C@]3(C)[C@]2(C(=O)CCl)O1` belongs 5.01 µM (active); to `CCc1nnc(NS(=O)(=O)c2ccc(N)cc2)s1`, “inactive”. To `CCCCc1ccc2nc(NC(=O)OC)[nH]c2c1` belongs 4.47 µM (active); to `CCN(CC)CCNC(=O)COc1ccc(Cl)cc1`, “inactive”.
